Screens as filed in PubChem BioAssay.
Rows were chosen to be rich in hits. Some 0.41% of all compounds tested hit in one or more screens of this group.
TRPV1 agonist – HTS Assay for Compounds that Act as Agonists of the Vanilloid Receptor 1; Transient receptor potential cation channel subfamily V member 1 (Homo sapiens), Q8NER1; TRPV1-expressing cells, Fluo-8 calcium influx, agonist mode; activation, % at 8.33 µM; 320,000 compounds, 0.19% hits; in the data active = activation above about 80%; inconclusive = between about 30% and that limit; note: 0% is about no effect
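Cells expressing TRPV1 were dye-loaded with Fluo-8 and read kinetically: 10 s baseline, 3 min after compound (agonist portion), then 2 min after EC20 capsaicin (allosteric enhancer portion). Calcium-bound dye fluorescence at 480/520 nm.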
TRPML1 ag – qHTS for Agonists of the Human Mucolipin Transient Receptor Potential 1 (TRPML1); Mucolipin-1 (Homo sapiens), Q9GZU1; TRPML1-expressing cells, Ca2+ dye fluorescence, FDSS; activation, % (no concentration beside the values); 410,000 compounds, 0.12% hits; in the data active = activation above about 50%; inconclusive = mostly about 30% to 49%; note: 0% is about no effect
Target sequence (Q9GZU1 whole entry, looked up): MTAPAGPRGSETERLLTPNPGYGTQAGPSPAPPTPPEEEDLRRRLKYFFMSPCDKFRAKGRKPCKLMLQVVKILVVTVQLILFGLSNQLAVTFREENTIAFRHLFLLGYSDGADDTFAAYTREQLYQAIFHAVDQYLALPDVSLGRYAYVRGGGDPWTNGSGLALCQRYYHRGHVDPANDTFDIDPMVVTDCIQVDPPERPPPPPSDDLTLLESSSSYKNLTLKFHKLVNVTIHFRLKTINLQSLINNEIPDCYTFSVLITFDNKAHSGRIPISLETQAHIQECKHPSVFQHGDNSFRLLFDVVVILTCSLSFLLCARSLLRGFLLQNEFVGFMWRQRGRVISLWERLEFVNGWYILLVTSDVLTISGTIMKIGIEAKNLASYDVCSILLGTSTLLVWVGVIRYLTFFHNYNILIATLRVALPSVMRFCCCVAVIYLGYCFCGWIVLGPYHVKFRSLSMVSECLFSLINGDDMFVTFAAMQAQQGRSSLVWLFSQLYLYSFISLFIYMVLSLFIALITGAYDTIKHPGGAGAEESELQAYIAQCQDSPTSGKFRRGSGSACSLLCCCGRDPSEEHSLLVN
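Agonist activity was taken from a 110 s kinetic Ca2+ dye read on the FDSS after pinning compounds onto TRPML1-DL cells. The cells were seeded at 1,500/well with Tet inducer, incubated about 16 h, then dye-loaded at room temperature.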
LDHA inh – qHTS assay for inhibitors of human lactate dehydrogenase; 480,000 compounds, 0.15% hits; activity change, % (values are at about 110 or 230 µM); purified LDHA, NADH/diaphorase-resazurin fluorescence; hits give low values; AID 1347041, 2019; L-lactate dehydrogenase A chain (Homo sapiens), P00338; in the data active = activity change below about -30%; inconclusive = mostly about -25% to -30%;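 note: plate controls were DMSO wells for no effect and wells without enzyme for full effect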
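Human LDH5 (2 nM) was incubated with 0.06 mM NADH and 0.2 mM pyruvate for 5 min at room temperature in Tris pH 7.4. Remaining NADH was coupled through diaphorase/resazurin, and resorufin fluorescence was read at 0 and 20 min.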
TRPV1 potentiator – HTS Assay for Compounds that Act as Potentiators of the Vanilloid Receptor 1; 320,000 compounds, 0.02% hits; potentiation, % at 8.33 µM; TRPV1-expressing cells, Fluo-8 calcium influx, capsaicin EC20 potentiation; Transient receptor potential cation channel subfamily V member 1 (Homo sapiens), Q8NER1; in the data active = potentiation above about 80%; inconclusive = between about 30% and that limit; note: 0% is about no effect
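TRPV1-expressing cells were cultured overnight at 35.5C and loaded with Fluo-8 calcium dye for 40 to 90 min at room temperature. After a 10 s baseline, compound was added and calcium influx was read kinetically for 3 min (ex 480/em 520 nm).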
TRPML1 inh – qHTS for Inhibitors of the Human Mucolipin Transient Receptor Potential 1 (TRPML1); Mucolipin-1 (Homo sapiens), Q9GZU1; TRPML1-inducible cells, Ca2+ dye fluorescence, FDSS; hits give low values; inhibition of EC80 agonist-evoked calcium signal; activity change, negative = inhibition, % (concentration not given with the values); 390,000 compounds, 0.02% hits; AID 624415, 2012; in the data active = activity change below about -50%; inconclusive = between about -30% and that limit;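 note: stimulus is agonist 54-4 at its EC80 concentration; % is set by controls: 0 for no effect and ±100 for the full control effect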
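Tet-induced TRPML1-DL cells loaded with Ca8 no-wash calcium dye were read kinetically on FDSS. Compound addition was followed by EC80 agonist 54-4 (4 uM final); inhibition was read over 110 s.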
Numbers without * were called inactive.

`COc1cc(-c2nc3ccc(Cl)cn3c2Nc2ccc3c(c2)OCO3)cc(OC)c1O` gave LDHA inh 14.
For CCN1CCN(C(=O)c2cnn(-c3cccc(Cl)c3)c2C2CCN(C(=O)OC(C)(C)C)CC2)CC1 the results were TRPML1 ag 1, LDHA inh -7 and TRPML1 inh 4.
Cc1ccc(S(=O)(=O)N2CCN(CC(O)CN3CCOCC3)CC2)cc1 (stereo not drawn) was read as TRPV1 agonist 2, TRPML1 ag 0, LDHA inh -5, TRPV1 potentiator -2 and TRPML1 inh -18.
CCN(CC)c1ccc2cc(C=O)c(=O)oc2c1 was read as TRPV1 agonist inconclusive, TRPML1 ag 113*, LDHA inh -4, TRPV1 potentiator -3 and TRPML1 inh -22.
`CCC(C)NC(=O)C1=CCN(S(=O)(=O)c2ccc(C)cc2)CC1` (stereo not drawn) gave TRPV1 agonist -3, TRPML1 ag 0, LDHA inh -4, TRPV1 potentiator 4 and TRPML1 inh -54*.
For Cc1cc(=O)oc2cc(OCC(=O)Oc3ccc4ccccc4c3)ccc12 the results were LDHA inh 44.
O=C(N/N=C/c1ccccn1)c1cc(-c2ccc3ccccc3c2)n[nH]1 was read as TRPV1 agonist -2, TRPML1 ag 3, LDHA inh -34*, TRPV1 potentiator -12 and TRPML1 inh 11.
`NC(=O)COc1ccc(/C=C2\C(=O)ON=C2c2ccccc2)cc1` gave TRPV1 agonist -2, TRPML1 ag 0, LDHA inh -57*, TRPV1 potentiator 7 and TRPML1 inh 2.
For CSc1ccccc1NC(=O)CN(C)Cc1ccc(Br)cc1 the results were TRPV1 agonist inconclusive, TRPML1 ag 1, LDHA inh -3, TRPV1 potentiator -3 and TRPML1 inh 30.
`Cc1nc(N2CCCCC2)c2c(C)c(C(=O)Nc3cccc(C(F)(F)F)c3)sc2n1` gave TRPV1 agonist -15, TRPML1 ag 1, LDHA inh -2, TRPV1 potentiator 26 and TRPML1 inh 20.
O=C(NCc1ccccn1)C(=O)NCc1ccccn1 was read as TRPV1 agonist -15, TRPML1 ag -1, LDHA inh 0, TRPV1 potentiator 97* and TRPML1 inh 2.
For CSC1=NSC2=NC(=O)/C(=C/c3coc4ccccc4c3=O)C(=N)N12 the results were TRPV1 agonist inconclusive, TRPML1 ag 77*, LDHA inh -8, TRPV1 potentiator 1 and TRPML1 inh -10.
Screening COc1ccc(/C=C/c2cc(C(=O)O)c3ccccc3n2)cc1O returned LDHA inh 33.
O=C1CSC(c2ccc(Cl)cc2)N1c1cccnc1 (stereo not drawn) was read as TRPV1 agonist -2, TRPML1 ag 78*, LDHA inh 0, TRPV1 potentiator 9 and TRPML1 inh -22.
`COc1cc(N(C)C)c(OC)cc1/C=C/c1ccnc2ccccc12` gave TRPML1 ag inconclusive and LDHA inh 6.
`CC(=O)Nc1sc(/C(C#N)=C\c2cccc(Cl)c2)nc1-c1ccc(C)cc1` gave TRPV1 agonist inconclusive, TRPML1 ag 77*, LDHA inh 2, TRPV1 potentiator 14 and TRPML1 inh -23.
COC(=O)c1[nH]c2ccc(C)cc2c1NC(=O)CN1CCCC(C)(C)C1 was read as TRPV1 agonist 89*, TRPML1 ag 0, LDHA inh 1, TRPV1 potentiator -12 and TRPML1 inh 33.
For CC1CN(C2CCN(S(=O)(=O)c3ccccc3)CC2)CC(C)O1 (stereo not drawn) the results were TRPV1 agonist 3, TRPML1 ag -1, LDHA inh -32*, TRPV1 potentiator -20 and TRPML1 inh -2.
For CCCCOc1ccc(/C=C(/C#N)c2ccccn2)cc1 the results were LDHA inh 19.
